A number with no mark means an inactive call. Active and inactive are the calls of the source.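 How the source made its calls: active means activity change under -35% in any replicate well, with more than 20 beads read in that well; inactive means the rest.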
Molecular target: Caspase recruitment domain-containing protein 9 (Homo sapiens) + E3 ubiquitin-protein ligase TRIM62 (Homo sapiens) (UniProt Q9H257+Q9BVG3)
Test: disruptors of CARD9-TRIM62 binding, primary screen, cell lysate, HEK293FT lysates, Luminex bead ELISA (AID 1259341);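 further: PE anti-Flag signal of Flag-CARD9 captured by myc-TRIM62 beads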
Settings: PE fluorescence, active compounds read low, concentration not given here

Caspase recruitment domain-containing protein 9 (Homo sapiens) + E3 ubiquitin-protein ligase TRIM62 (Homo sapiens), sequence (Q9BVG3 whole entry, looked up, the tested form may be a part): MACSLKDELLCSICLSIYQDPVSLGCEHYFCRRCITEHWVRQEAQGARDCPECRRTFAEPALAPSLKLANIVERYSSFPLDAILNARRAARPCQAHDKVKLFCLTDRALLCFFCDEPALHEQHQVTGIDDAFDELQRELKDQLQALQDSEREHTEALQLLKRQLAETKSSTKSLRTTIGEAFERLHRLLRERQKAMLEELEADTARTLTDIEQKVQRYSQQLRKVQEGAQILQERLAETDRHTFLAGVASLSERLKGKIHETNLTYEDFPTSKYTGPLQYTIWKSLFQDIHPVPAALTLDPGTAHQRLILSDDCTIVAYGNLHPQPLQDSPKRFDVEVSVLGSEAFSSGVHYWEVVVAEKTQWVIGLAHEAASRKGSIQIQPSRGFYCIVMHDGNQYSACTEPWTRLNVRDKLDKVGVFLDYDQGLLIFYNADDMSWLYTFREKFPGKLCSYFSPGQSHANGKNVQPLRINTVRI
Caspase recruitment domain-containing protein 9 (Homo sapiens) + E3 ubiquitin-protein ligase TRIM62 (Homo sapiens), sequence (Q9H257 whole entry, looked up, the tested form may be a part): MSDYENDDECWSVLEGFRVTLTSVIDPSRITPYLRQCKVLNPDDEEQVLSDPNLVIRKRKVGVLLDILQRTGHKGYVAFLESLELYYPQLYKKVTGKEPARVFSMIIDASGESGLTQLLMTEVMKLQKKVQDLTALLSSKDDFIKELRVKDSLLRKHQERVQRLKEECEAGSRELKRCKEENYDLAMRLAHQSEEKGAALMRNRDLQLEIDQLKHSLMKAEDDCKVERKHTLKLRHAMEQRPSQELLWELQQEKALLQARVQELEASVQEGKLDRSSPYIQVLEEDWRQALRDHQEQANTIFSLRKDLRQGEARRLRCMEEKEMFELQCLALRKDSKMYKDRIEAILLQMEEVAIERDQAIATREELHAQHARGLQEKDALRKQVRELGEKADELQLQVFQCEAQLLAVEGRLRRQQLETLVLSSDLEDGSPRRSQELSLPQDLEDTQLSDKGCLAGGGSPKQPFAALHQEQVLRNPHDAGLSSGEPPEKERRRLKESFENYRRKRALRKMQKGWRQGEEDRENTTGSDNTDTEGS

Compound	activity change, negative = inhibition
O=C(Nc1ccc2oc(-c3ccncc3)nc2c1)c1ccc2c(c1)OCCO2	-1.89%
O=C(NC(Sc1ncccn1)C(=O)c1ccccc1)c1ccccc1 (stereo unspecified)	2.47%
Nc1cc2c(cc1-n1cccc1)OCCO2	4.12%
COc1cccc(NC(=O)CN(C)C(=O)c2cc3c(s2)CCC3)c1	-19.8%
FC(F)(F)c1cc(Cl)c2nnc(C(F)(F)Cl)n2c1	1.08%
CCSCCNC(=O)c1cncc(Br)c1	0.232%
Cc1ccc(C)n1NC(=O)c1ccccc1O	1.19%
COc1ccc(S(=O)(=O)Nc2ccc3c(c2)C(=O)N([C@H](C)CO)C[C@H](C)[C@@H](CN(C)CC2CCCCC2)OCCCC[C@H](C)O3)cc1	5.92%
O=C(Cn1cncc1-c1ccc([N+](=O)[O-])cc1)Nc1ccccc1F	4.4%
COc1c(C(=O)O)csc1Br	-20.4%
CC(=O)Nc1ccc(Nc2nc(-c3nnc(-c4cccc(C)c4)o3)nc3ccccc23)cc1	-1.95%
CCCc1oc(C(=O)O)cc1CN	-4.57%
COc1ccc(-n2c(C)c3c(OC)cccc(=O)c3c2C)cc1	3.94%
O=C(CCN1CCOCC1)c1ccc2c(c1)OCCO2	10.8%
N#CCSc1nc2c(c(=O)n1Cc1ccco1)C1(CCCC1)Cc1ccccc1-2	-5.29%
O=C(Nc1nc(-c2ccccn2)cs1)c1cccc(-n2cnnn2)c1	199%
Cc1ccc(S(=O)(=O)Nc2ccc3c(c2)C(=O)N([C@H](C)CO)C[C@H](C)[C@@H](CN(C)CC2CCCCC2)OCCCC[C@H](C)O3)cc1	4.51%
O=C(Nc1nc(-c2nc3ccccc3s2)cs1)c1ccco1	1.21%

Compound	activity change, negative = inhibition
O=C(NCCc1ccco1)c1ccc(OCc2cn3ccccc3n2)cc1	0.111%
CCOC(=O)c1ccc(-c2ccc(C3CC(=O)Nc4cc5c(cc43)OCCO5)o2)cc1 (stereo unspecified)	-0.752%
O=C(Cc1cccs1)Nc1nnc(Cc2ccccc2)s1	10.6%
Cc1ccc(-c2nc(C)sc2CC(=O)NCc2ccco2)cc1	-1.34%
O=C(NC1CC1)c1cc(-c2ccco2)nc2ccccc12	-6.41%
C[C@H](CO)N1C[C@H](C)[C@@H](CN(C)C(=O)C2CCCCC2)OCCCC[C@H](C)Oc2ccc(NS(=O)(=O)c3cn(C)cn3)cc2C1=O	-7.17%
O=C(O)COc1ccc(-n2cccc2)cc1	-1.45%
O=c1oc(-c2ccccc2)nc2sc3c(c12)CCC3	0.684%
Cc1ccc(C(=O)Nc2ccc(N3CCC(C(N)=O)(N4CCCCC4)CC3)c(C(=O)O)c2)cc1	-42.4%
Cc1cc(C(=O)NCc2ccco2)on1	-1%
C[C@H](CO)N1C[C@H](C)[C@@H](CN(C)C(=O)C2CCCCC2)OCCCC[C@H](C)Oc2ccc(NS(=O)(=O)c3ccc(Cl)cc3)cc2C1=O	8.52%
COCC(=O)N1CCCC2(CCN(CCN3CCCC3)C2=O)C1 (stereo unspecified)	-5.85%
NC(=O)C1(N2CCCCC2)CCN(c2ncc(NC(=O)c3cccc(Cl)c3)cc2C(=O)O)CC1	-53.8% (active)
COc1ccc(S(=O)(=O)c2ccccc2)cc1NS(=O)(=O)c1cccc(C(=O)O)c1	-0.344%
O=C(NCc1ccco1)c1c2c(nc3ccccc13)CCC2	-3.42%
O=C(CCc1nc(-c2ccccc2)no1)NCC1CNCCOC1 (stereo unspecified)	18.6%
On1c(-c2ccco2)nc2c1CCc1nonc1-2	-2.2%
COc1ccc(-c2ccc(CCC(=O)O)o2)cc1	-0.268%

From PubChem BioAssay AID1259341 (Broad Institute, 2017)
